± gives the standard deviation of the averaged measurements. In all, about 25,000 sequences were measured (“ln(normalized median fluorescence intensity)”: median about 8.9, highest 2% from about 10 on). The full list was thinned out, with the highest values kept by preference.
Each sequence was assayed on PfAP2-LT AP2 domain (GST-tagged) (assay: gcPBM binding intensity (ln(normalized median fluorescence intensity)); higher = stronger DNA binding).
Method in brief: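 DNA-binding domains from P. falciparum, fused to GST and produced in E. coli, were put on an Agilent 4 × 180k double-stranded probe array for 1 h in 1× PBS holding 1% milk, 0.2 mg/ml BSA, 0.5% salmon testes DNA and 0.03% Triton X-100. Probes were primer-extended, 36 bp long and drawn from intergenic genomic regions, with negative controls included. After Alexa488 anti-GST antibody detection and a 488 nm scan, binding intensity was set as the highest Masliner-normalised natural-log median intensity across replicate spots of either probe orientation.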

Sequence	gcPBM binding intensity (ln)
TATAACAATTTTTATGCATGCGACTATAATATTTTT [TGCATGCA_site508]	8.92 ± 0.42
TAAAAAAAAAAAAAAACACACATATAAATATATATA [CACACA_site1243]	8.56 ± 0.52
TATTAATTTTTATACGCATGTGTATAGTAATATATA [TGCATGCA_site1010]	8.66 ± 0.37
TAAAAGTTAATATAAACACACAAAAATTAATAAATA [CACACA_site6316]	8.73 ± 0.45
GTATAATTTTCGTATTCACACAAGAATATACTACAT [CACACA_site4877]	8.91 ± 0.45
TTTTCCCTCTTATTCACACAAAAAAAATAAAATAAA [CACACA_site4656]	8.2 ± 0.42
TGATAATAAGCATACACACACACACTAAAAAAAAAA [CACACA_site6478]	9.94 ± 0.38
CACAAGAAAGTTCACACACACACATATATATATATA [CACACA_site6009]	9.93 ± 0.62
TATACACCCTAAAATACACACACACCCACCCATATA [CACACA_site9380]	10.06 ± 0.078
CCTAAATAAATGGACACACACATATATATATATATA [CACACA_site1439]	9.85 ± 0.29
ACATGTAATATAATGTGTACATATACAAAGGTATAT [XGTACX_site4145]	9.34 ± 0.59
ATAAAATACATATAAACACACATATAAACCGACATA [CACACA_site2477]	9.28 ± 0.38
CTAAAATACAGACACACACACACATATATATATATA [CACACA_site4150]	10.07 ± 0.021
ATCAAATAGAGACACACACACCTAAACATAAAAGAA [CACACA_site7321]	9.78 ± 0.48
AATAAAATATAATAATTAATATATATATATATATAA [GTGCAC_negctrl_site457]	8.65 ± 0.45
AATGTACAAATACGTACACACATATATATATATATA [CACACA_site1542]	10.1 ± 0.18
AACAAATACGGACACACACACACACTAGAAAAAAAA [CACACA_site4442]	9.82 ± 0.29
AAAAAAAAAAAAAACACACACACAAATACAAATACA [CACACA_site414]	9.9 ± 0.36
AAGAATACACCACGCACACACACTTGAGAAAAAATA [CACACA_site3828]	9.96 ± 0.47

Sequence	gcPBM binding intensity (ln)
GTTCATAAATTAAACACACACACACGGCTGGATACC [CACACA_site7545]	9.79 ± 0.26
GATAAATCATATATAACACACATATGAATATTACAA [CACACA_site1321]	8.98 ± 0.35
TGAACACCCACAAATACACACAAAAAAAATAAATAA [CACACA_site248]	9.28 ± 0.51
TATGATTTTTATATATGTACGTATGGTGTTTTACAA [XGTACX_site6100]	8.76 ± 0.41
GTAAGAAACGGACACACACACATATATATATATATA [CACACA_site4593]	10.39 ± 0.05
TATTAAACTGGACACACACACACACCCATATATAAA [CACACA_site4579]	10.15 ± 0.021
ATAAATATTGGGTGCACACACATAATATATATATAT [CACACA_site2272]	9.59 ± 0.35
AAAAAAAAAAAAAACACACACACACCCAAATACATA [CACACA_site708]	9.99 ± 0.24
AATGAAAAGGAACATACACACCCCATATAAATATAT [CACACA_site7588]	9.62 ± 0.13
TTTCTTTTTTTTTTTTTTTCTGGCTTTTTCTCTTTT [TGCATGCA_negctrl_site599]	8.69 ± 0.49
ATATATATATAAATATAAATATATATATATATATAT [CACACA_negctrl_site1685]	9.02 ± 0.23
GTTAATTTTTGTATAGTGCAAAAATATAATAGTATG	8.64 ± 0.48
TATTTTTTTTGATATTGTACTTTTTTATTATTTTTT [XGTACX_site566]	8.76 ± 0.51
ATAATACGAATTTGTAGTACATTTATAATAACATGA [XGTACX_site2614]	8.65 ± 0.38
TTTTTTTAATGATATTGTACATTAATAAAAAATATG [XGTACX_site1719]	8.12 ± 0.59
AAAAATTTTAATTAGGAACACACATATATATATATA [CACACA_site9016]	9.48 ± 0.42
AAGAAAAAAAAAAAAACACACATATATATATATATA [CACACA_site2027]	10.1 ± 0.14
AAGAGAAATGGGCACACACACACATATTATAGATAT [CACACA_site6828]	9.8 ± 0.21
AAAAAAATGAAACACACACACACATATATATATATA [CACACA_site1043]	10.1 ± 0.085

Sequence	gcPBM binding intensity (ln)
CAAGGAACCAGACACACACACATAAATGTATATATA [CACACA_site752]	9.62 ± 0.47
AATATAAAAAAAAAAAAAAAAAAAAAAAAAAAGACA [CACACA_negctrl_site983]	8.66 ± 0.5
AAAATAAATAAATAAATAAATATATATATATATATA [XGTACX_negctrl_site345]	9.16 ± 0.3
ATTAAATCCGCACGCACACACACATATTAATAAAAA [CACACA_site3992]	9.71 ± 0.33
GTATAATATGAACACACACACACACCCAAAAAAAAA [CACACA_site5152]	10.3 ± 0.45
CCCGAACAAACAAATAAACACACAAAAAAAAATATA [CACACA_site8540]	9.15 ± 0.47
AAAAAAAAAAAATGTGCACACGCGTACACCCAAAAA [CACACA_site8614]	9.03 ± 0.4
GCTAAAAGTATATGCACACACATATAGATGCACATA [CACACA_site6868]	9.34 ± 0.33
CACGCGAACATACATACACACACATATATATATATG [CACACA_site7951]	9.69 ± 0.35
TACATACATACATACACACACACATATATATACATA [CACACA_site853]	10.1 ± 0.23
AAAAAAAAAAAAAACACACACACAAAAAAAAATATA [CACACA_site1104]	9.68 ± 0.35
GAGCACCAAAATATATGTACATATGATAAATGTGAA [XGTACX_site1130]	8.96 ± 0.51
ATATAAATAATATAAATACACACTAAAAAAAATATA [CACACA_site542]	8.88 ± 0.44
AAAAAAAAAAAAAAAACACACATATATATATAATAT [CACACA_site1159]	8.96 ± 0.42
CACAAACACCCAAACACACACACACCGACATACATA [CACACA_site4410]	10.1 ± 0.46
TATAAATACAGATACACACACACACCGATATATATA [CACACA_site5271]	9.94 ± 0.18
AGTATACGCAGACACACACACACATATATATATATA [CACACA_site1735]	10.22 ± 0.042
AGGACACATATATGCAAAAAAAAAAAAAAAAAAAAA [TGCATGCA_negctrl_site427]	8.41 ± 0.59
GATACAAAATGGGGAACACACACATATATATATATA [CACACA_site9278]	10.1 ± 0.22
